Source: PubChem BioAssay (National Center for Advancing Translational Sciences (NCATS))
JMJD2A Tudor = JMJD2A Tudor domain (human) inhibition; O75164; AlphaScreen JMJD2A-Tudor / H3K4me3 peptide binding; Potency, µM (doses to about 114 µM), for the others: top-dose activity change, negative = inhibition, usual class: inhibitors; 390,000 tested, 4.4% active; AID 504339; also: % is scaled to controls: 0 for no effect and ±100 for the full control effect; nearly all actives have a fitted effect of over 50% in size
HP1b chromo inh = HP1-beta chromodomain-methylated histone interaction inhibition | P83916 | AlphaScreen HP1-beta / biotin-H3K9me3 peptide binding | Potency, µM (top dose mostly 114 µM), without a hit: at the highest dose activity change, negative = inhibition, actives largely listed as inhibitors | 390,000 tested, 0.56% active | AID 540317; also: nearly all actives have a fitted effect of over 70% in size
Target sequence (P83916 whole entry, looked up): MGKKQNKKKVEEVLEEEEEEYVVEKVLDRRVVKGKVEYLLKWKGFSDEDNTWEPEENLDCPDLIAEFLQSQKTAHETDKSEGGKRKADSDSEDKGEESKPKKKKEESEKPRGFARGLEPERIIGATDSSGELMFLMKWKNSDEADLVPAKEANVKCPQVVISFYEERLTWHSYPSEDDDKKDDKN
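Compound inhibition of the preformed complex between 50 nM HP1-beta and 50 nM biotinylated H3K9me3 peptide was read by AlphaScreen. Buffer was PBS pH 7.4 with 0.01% Tween-20. Incubations ran 30 min at room temperature, with 10 ug/mL donor/acceptor beads.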
Sfp inh = Sfp phosphopantetheinyl transferase inhibition; Biochemical Sfp PPTase activity, qHTS; Potency, µM, inactives show largest response in the series, negative = inhibition, hits mostly inhibitors; 310,000 tested, 3.5% active; Q9F4F7; AID 1490;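 also: the enzyme is Sfp with the accession as filed and its product quenches rhodamine fluorescence; 0% = enzyme reaction without inhibitor and -100% = no enzyme wells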
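Step 1, compound plus 15 nM Sfp-PPTase, 15 min, room temperature. Step 2, add rhodamine-CoA (5 uM) and BHQ-2-YbbR (12.5 uM). Step 3, read 525/598 nm fluorescence at 0 and 30 min.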
G9a block = G9a (human) methyltransferase inhibition | 350,000 tested, 8.8% active | G9a H3K9 monomethylation, AlphaScreen, 2 h | Potency, µM (series often up to 102 µM), inactives show top-dose activity, negative = inhibition, most hits filed as inhibitors | AID 504332 | Q96KQ7; also: % is scaled to controls: 0 for no effect and ±100 for the full control effect; nearly all actives have a fitted effect of over 75% in size
Target sequence (Q96KQ7 913-1193 limits assumed): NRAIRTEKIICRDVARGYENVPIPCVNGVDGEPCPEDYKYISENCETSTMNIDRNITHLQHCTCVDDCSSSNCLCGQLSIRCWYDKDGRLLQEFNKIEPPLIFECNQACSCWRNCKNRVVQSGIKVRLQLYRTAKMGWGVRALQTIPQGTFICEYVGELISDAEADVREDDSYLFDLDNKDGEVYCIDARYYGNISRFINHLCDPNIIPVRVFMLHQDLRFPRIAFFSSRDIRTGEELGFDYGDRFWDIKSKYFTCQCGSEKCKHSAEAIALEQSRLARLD
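Using a bead-based AlphaScreen, monomethylated H3K9 product from 2 h room-temperature reactions (G9a 20 nM, peptide 500 nM, SAM 20 uM) was detected with 0.5 ug/mL rabbit anti-H3K9me1 antibody.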
BAZ2B block = BAZ2B (human) inhibition | Q9UIF8 | Potency, µM (top dose mostly 114 µM), without a hit: at the top dose activity change, negative = inhibition, hits mostly inhibitors | AlphaScreen BAZ2B-H3K14Ac peptide displacement | 360,000 tested, 4.4% active | AID 504333; also: % is scaled to controls: 0 for no effect and ±100 for the full control effect; nearly all actives have a fitted effect of over 60% in size
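AlphaScreen luminescence quantifies BAZ2B engagement of H3K14Ac peptide; the protein and biotinylated peptide are both at 50 nM final, buffer PBS pH 7.4 with 0.01% Tween-20, all steps at room temperature.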
L3MBTL1 block = blocks human L3MBTL1; AlphaScreen L3MBTL1–H3K9me1 peptide binding; 230,000 tested, 0.66% active; Potency, µM (series often up to 57.1 µM), inactives show top-dose activity, negative = inhibition, usual class: inhibitors; Q9Y468; AID 485360; also: % is scaled to controls: 0 for no effect and ±100 for the full control effect; nearly all actives have a fitted effect of over 60% in size
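First, the protein-peptide complex forms for 30 min at room temperature (L3MBTL1 50 nM, biotinylated H3K9me1 peptide 75 nM). Next, compounds are pin-transferred and incubated 30 min. Finally, AlphaScreen beads are added and read after 30 min.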
Numbers without * were called inactive; ? = inconclusive; · = not tested or not shown; [ ] = dose if it differs, or a comment. In the library only some 12% were active in any assay of this set; here they are far more common. Calls follow the shape of the dose curve; as a rule, active = well fitted curve in the direction sought with a large enough effect; inconclusive = small, poorly fitted or top-dose-only effect, or another doubt; inactive = no such curve, though single readings can be large; an effect the other way counts as inactive or inconclusive. Potency is read from the fitted curve at half-maximal effect.

SMILES	JMJD2A Tudor	HP1b chromo inh	Sfp inh	G9a block	BAZ2B block	L3MBTL1 block
CCOc1ccc(-n2nc(CO)c(C(=O)NCC(C)O)n2)cc1 (configuration not stated)	-14%	11%	·	3%[59 µM]	3%	·
CCOC(=O)c1ccc(N2CSC3=C(C#N)C(c4ccc(OC)cc4OC)CC(=O)N3C2)cc1 (configuration not stated)	-30%	34%	20µM*	13µM*	50µM*	·
CCOC(=O)c1ccc(N2Cc3ccccc3C2=N)cc1	9%	48%	-4%	6%	13%	·
COc1ccc(OCC(=O)Nc2ccccc2N2CCCCC2)cc1	54%	124%	?	·	16%	·
CN1CCN(C(=O)c2c(O)c3cccc4c3n(c2=O)CCC4)CC1	0%	39%	6%	14µM*	·	30%
O=C(NCCCN1CCOCC1)c1ccc2c(c1)N(Cc1c(F)cccc1Cl)C(=O)c1ccccc1S2	?	7%[57 µM]	-4%	35µM*	?	·
Cc1cc(F)ccc1Nc1nc2ccc(Cl)cc2n2cnnc12	-17%	6%	·	-2%[59 µM]	3%	·
O=c1c(-c2ccccc2)nc2cnc(N3CCNCC3)nc2n1C1CC1	·	·	12%	-10%[12.7 µM]	·	·
O=C1NNC(c2ccccc2)=N/C1=C\c1ccco1	?	-12%	35µM*	·	71µM*	?
O=C(COC(=O)CNC(=O)c1ccc(Br)cc1)Nc1nnc(-c2ccccc2)o1	-12%	42%	·	?	-3%	-1%
COC(=O)c1c(C)n(-c2ccc(OC)cc2)c2ccc(O)cc12	?	-12%	45µM*	?	?	-2%
CCCCOc1ccc(CNC(=O)Cc2ccc(NC(=O)N3CCSc4ncccc43)cc2)cc1	-27%	14%	·	-31%[59 µM]	-20%	·
O=C(O)CCc1ccc(-c2ccc(F)cc2)n1CC1CCCO1 (configuration not stated)	-24%	7%	7%	?	-6%	0%
CC(=O)N1CCN(C(=O)c2ccc(-c3cccc(C(F)(F)F)c3)o2)CC1	-9%	33%	·	50µM*	4%	-4%
COc1ccc(S(=O)(=O)n2nc(C)c(S(=O)(=O)N3CCC(C)CC3)c2C)cc1C	-31%	17%[57 µM]	·	-7%[59 µM]	-15%	·
CCOc1ccccc1CNC(=O)c1cccn1-c1nnc(N2CCCCC2)s1	-27%	-3%	·	-18%[59 µM]	-26%	·
Cc1cc(C)cc(NC(=O)Nc2cccs2)c1	-16%	18%	·	?	-25%	·
COc1ccc(Cn2c3ccc(OC)cc3c3nc4ccccc4nc32)cc1	9%	37%	1%	50%[59 µM]	13%	14%
CCOC(=O)c1cc(-c2ccc(OC)cc2)n(CCC(=O)NC2CCCCC2)c1C	-12%	17%	·	-24%[59 µM]	0%	·
O=C(NCc1ccccc1Cl)c1cccc(C(F)(F)F)c1	17%	41%	-3%	45µM*	20%	12%
Cc1ccc(NC(=O)c2ncn[nH]2)cc1	10%	31%	3%	2%	50µM*	-1%
Cc1ccc(C)c(S(=O)(=O)c2cn(C)c3cc(N4CCCCC4C)c(F)cc3c2=O)c1 (configuration not stated)	-24%	34%	·	-13%[59 µM]	-8%	·
Cc1ccc(S(=O)(=O)c2nnn3c2nc(NCc2ccc4c(c2)OCO4)c2sccc23)cc1	-22%	7%	·	-9%[59 µM]	-3%	·
NC1=NC(=Nc2ccc(Br)cc2)c2ccccc21	-19%	62%	21%	?	-27%	-7%
Clc1nc(Cl)nc(N(c2ccccc2)c2ccccc2)n1	25µM*	5%	-25%	50µM*	79µM*	2%
SMILES	JMJD2A Tudor	HP1b chromo inh	Sfp inh	G9a block	BAZ2B block	L3MBTL1 block
Cc1ccc(OCC(=O)N/N=C/c2cccc3cccnc23)cc1	56µM*	16%	-9%	·	32µM*	·
O=C(CCCn1c(=O)c2sccc2n(Cc2ccc(F)cc2Cl)c1=O)NCc1ccc2c(c1)OCO2	-11%	16%	·	-38%[59 µM]	0%	·
CSc1nc(C=Nc2ccccc2Cl)c(O)n1Cc1cccc(Cl)c1	79µM*	5%	-21%	·	-19%	42%
Cc1ccc(Nc2c(-c3ccc(C)cc3)nc3c(C)cccn23)cc1	?	?	·	11µM*	·	·
Cc1cc(=O)[nH]c2ccc(Cc3ccccc3)cc12	-6%	4%	·	·	·	·
NCCCC[C@@H]1NC(=O)c2cc([N+](=O)[O-])cc(F)c2NCCCC[C@@H](C(N)=O)NC(=O)[C@H](CCC(N)=O)NC1=O	-18%	28%	7%	?	-3%	5%
CCN(C(=O)CSc1nnc(-c2ccco2)n1Cc1ccccc1)C1CCS(=O)(=O)C1 (configuration not stated)	-7%	53%	·	?	-36%	0%
C=C(C)Cn1c(CCn2c3ccccc3c3ccccc32)n[nH]c1=S	-27%	31%	6%	?	-32%	2%
CC(C)NC(=O)c1cnc2sc(N3CCCCCC3)nn2c1=O	-2%	1%	·	10%[59 µM]	-11%	·
Cc1cccc(/C=N/n2c(-c3ccccc3)n[nH]c2=S)c1O	22µM*	50µM*	79µM*	1.3µM*	?	-14%
COc1ccc(NC(=O)C2CCCN2C(=O)NCc2ccccc2)cc1 (configuration not stated)	14µM*	1%	23%	-4%[12.7 µM]	3%	3%
COc1ccc(N2CCN(c3ccc(NC(=O)/C=C\C(=O)O)cc3)CC2)cc1	-27%	9%	4%	45µM*	?	-16%
COc1ccc(NC(=O)N/C=C/c2ccc(Cl)cc2)cc1	-22%	-3%	12%	20µM*	-26%	1%
